Here are results for 40 molecules from PubChem BioAssay (Tox21).

Records with an inconclusive call do not appear. A call without a number means that no potency is given here. Active and inactive are the calls of the source. Calls come from the whole dose curve; as a rule, active = well fitted cell-killing curve with a large enough effect in the repeat runs; inconclusive = weak or mixed curves, or effect the other way; inactive = flat fitted curve, though single readings scatter.
Potency is the fitted concentration of half-maximal effect.

A short description of this experiment: qHTS RealTime-Glo MT Cell Viability Assay in HepG2 cells - 0 hour (AID 1224889). Note: nearly all actives have a fitted effect of over 50% in size. The following applies: RealTime-Glo luminescence; series mostly up to 76.8 µM. The source says: U.S. Tox21 Program National Center for Advancing Translational Sciences [NCATS] NIH Chemical Genomics Center [NCGC] U.S. Environmental Protection Agency [EPA] National Institutes of Environmental Health Sciences [NIEHS] National Toxicology Program [NTP] U.S. Food and Drug Administration [FDA] Tox21 Assay Overview: Measure of cell viability is critical in the cell-base assay. Analysis of cell viability is necessary for the characterization of cell responses to cytotoxic drugs and environmental stress. A RealTime-Glo MT Cell Viability Assay to monitor cell viability in real time of continues cell culture during 40 hours of compound treatment was used to screen Tox21 10K library compounds in HepG2 cells. The RealTime-Glo MT Cell Viability Assay is a nonlytic, homogeneous, bioluminescent method to measure cell viability in real time using a simple, plate-based method. The assay involves adding NanoLuc luciferase and a cell-permeant prosubstrate to cells in culture. Viable cells reduce the proprietary prosubstrate to generate a substrate for NanoLuc luciferase. This substrate diffuses from cells into the surrounding culture medium, where it is rapidly used by the NanoLuc Enzyme to produce a luminescent signal. The signal correlates with the number of viable cells, making the assay well suited for cytotoxicity studies.
Tox21 Assay Protocol Summary: The mixture of HepG2 cell suspension and reagents were dispensed at 600cells/6 ul/well in 1536-well tissue culture treated black solid bottom plates using a Multidrop dispenser. After the assay plates were incubated at a 37 C/5% CO2 incubator for 5 hours, 23 nL of compounds dissolved in DMSO, positive and negative controls was transferred to the assay plate by a pintool work station. The plates were incubated at 37 C for 40 hours. The luminescence intensity were measured at 0h, 8h, 16h, 24h, 32h and 40h time points using ViewLux plate reader during compound treatment.
A general note: In qHTS, concentration-response curves come from the screen itself.
On to `COc1cnc(OC)n2nc(NS(=O)(=O)c3c(OCC(F)F)cccc3C(F)(F)F)nc12`, for which the Potency result was “inactive”.
Regarding `CCNS(=O)(=O)C(F)(F)C(F)(F)C(F)(F)C(F)(F)C(F)(F)C(F)(F)C(F)(F)C(F)(F)F`, the Potency entry is “inactive”.
As for `S=C=Nc1ccccc1`, the Potency result was “inactive”.
For the molecule `CCC1COC(Cn2cncn2)(c2ccc(Cl)cc2Cl)O1` (stereo not given), the Potency entry was “inactive”.
Regarding `Cc1cccc(Cc2cnc[nH]2)c1C`, the Potency result is “inactive”.
As to `Brc1ccc(Oc2ccc(Br)cc2Br)c(Br)c1`, the Potency result is “inactive”.
Consider `COP(=O)(OC)Oc1ccc([N+](=O)[O-])cc1`, for which the Potency result was “inactive”.
In the case of `COc1ccc2c(c1OC)C(=O)O[C@@H]2[C@H]1c2cc3c(cc2CCN1C)OCO3`, the Potency entry was “inactive”.
On to `[O]=[Cr][O][Cr]=[O]`, for which the Potency entry was “inactive”.
Take `CCN1CCC2(CC1)COc1cc3c(cc12)N(C(=O)c1ccc(-c2ccc(-c4nnc(C)o4)cc2C)cc1)CC3`: the Potency was 20.2 µM (active).
Take `C#CC1(O)CCCCC1`: the Potency entry was “inactive”.
For `Nc1nc(N)nc(Cl)n1`, the Potency entry was “inactive”.
With `COP(=S)(OC)Oc1nc(Cl)c(Cl)cc1Cl`, the Potency entry is “inactive”.
For `BrCCCBr`, the Potency entry was “inactive”.
Under `Cc1c([N+](=O)[O-])cc2c(c1[N+](=O)[O-])C(C)(C)CC2(C)C` stands “inactive”; under `c1ccc2c(c1)cc1ccc3cccc4ccc2c1c34`, “inactive”; under `O=C(O)CCCCCCNC1c2ccccc2CCc2ccccc21`, “inactive”.
With `CCc1cccc(C)c1N(C(=O)CCl)[C@@H](C)COC` the entry was “inactive”.
`CN1CCc2cc(Cl)c(O)cc2[C@H]2c3ccccc3CC[C@@H]21`: the Potency result was “inactive”.
With `[O]=[Cr](=[O])([OH])[O][Cr](=[O])(=[O])[OH]` the entry was “inactive”.
Under `Cc1cc(C2CC2)nc(Nc2ccccc2)n1` stands “inactive”; under `C=CCBr`, “inactive”; under `CO/N=C(\C(=O)OC)c1ccccc1CO/N=C(\C)c1cccc(C(F)(F)F)c1`, “inactive”.
As to `ClSC(Cl)(Cl)Cl`, the Potency entry is “inactive”.
Turning to `C[N+]1(C)[C@@H]2CC[C@H]1CC(OC(=O)C(CO)c1ccccc1)C2` (stereo not given in full), the Potency entry is “inactive”.
Regarding `ClCBr`, the Potency entry was “inactive”.
For the molecule `O=c1[nH]c(Cl)c(Cl)cc1Cl`, the Potency result is “inactive”.
In the case of `O=[N+]([O-])c1ccccc1-c1ccccc1`, the Potency entry was “inactive”.
With `[F][Sn]([c]1ccccc1)([c]1ccccc1)[c]1ccccc1` the entry was “inactive”.
In the case of `[O-][Cl+3]([O-])([O-])O`, the Potency result was “inactive”.
Take `CCOP(=O)(OCC)Oc1cc(C)nc(C(C)C)n1`: the Potency entry was “inactive”.
Regarding `CN=C=O`, the Potency result is “inactive”.
In the case of `CCN(CC)CCN1C(=O)CN=C(c2ccccc2F)c2cc(Cl)ccc21`, the Potency entry was “inactive”.
As to `FC(F)C(F)(F)OCC(Cn1cncn1)c1ccc(Cl)cc1Cl` (stereo not given), the Potency entry is “inactive”.
With `C[C@]12C/C(=C/O)C(=O)C[C@@H]1CC[C@@H]1[C@@H]2CC[C@@]2(C)[C@H]1CC[C@]2(C)O` the entry was “inactive”.
As for `CC1CCCC1`, the Potency entry is “inactive”.
Under `NC(=O)C(Cl)Cl` stands “inactive”; under `CCCCN(CCCC)C(=S)S`, “inactive”.
Consider `CCOP(=S)(NC(C)C)Oc1ccccc1C(=O)OC(C)C` (stereo not given), for which the Potency result is “inactive”.
For the molecule `CN1C2CCC(C)(C)C1CC(OC(=O)C(O)(c1cccs1)c1cccs1)C2` (stereo not given), the Potency result is “inactive”.
